Source: PubChem BioAssay AID720597 (Broad Institute, 2013)
Entries with a potency or affinity are not part of this list. The source made the active and inactive calls.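 The calls were made as follows: active = fitted half-maximal dose no more than twice the top valid tested dose, for compounds that lower signal; inconclusive = fit invalid, or curve flat with activity between -70 and -30; inactive = potency past limit, curve flat within ±30, or signal increasing.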

What follows are compounds tested against NAD-dependent protein deacylase sirtuin-5, mitochondrial (Homo sapiens) (UniProt Q9NXA8) (assay: blockers of sirtuin-5 peptide desuccinylation – biochemical, fluorescence imaging, cherry-pick, set 6, dose response (AID 720597;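 also: lower AMC signal can also come from blocking the trypsin step; 0% = median of neutral control wells and -100% = median of positive control wells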)). Conditions: Purified SirT5, succinyl-peptide-AMC/trypsin fluorescence; series mostly up to 15 µM; activity change, negative = inhibition: at the top concentration.
Chain of NAD-dependent protein deacylase sirtuin-5, mitochondrial (Homo sapiens) (Q9NXA8 whole entry, looked up): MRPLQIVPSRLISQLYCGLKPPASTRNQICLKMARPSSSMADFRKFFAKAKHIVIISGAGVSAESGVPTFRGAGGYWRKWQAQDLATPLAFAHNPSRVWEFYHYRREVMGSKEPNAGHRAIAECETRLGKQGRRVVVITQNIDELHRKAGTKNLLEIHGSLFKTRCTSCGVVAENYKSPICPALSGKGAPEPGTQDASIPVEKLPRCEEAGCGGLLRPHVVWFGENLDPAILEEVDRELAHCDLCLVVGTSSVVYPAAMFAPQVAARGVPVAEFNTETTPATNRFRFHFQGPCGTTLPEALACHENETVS

Activity change, negative = inhibition, inactive:
Cc1ccc(S(=O)(=O)Nc2ccc3c(c2)CC(=O)N([C@@H](C)CO)C[C@H](C)[C@@H](CN(C)Cc2ccc(-c4ccccc4)cc2)O3)cc1 33.9%, O=C(NC1CCCCC1)[C@@H]1[C@@H](CO)[C@@H]2Cn3c(cccc3=O)[C@H]1N2CC1CCCCC1 30.8%, C[C@@H]1CN([C@@H](C)CO)C(=O)Cc2cc(NS(=O)(=O)c3ccc(F)cc3)ccc2O[C@@H]1CN(C)C(=O)NC1CCCCC1 -20.9%, Cc1cc(C)cc(NC(=O)C2CC(=O)n3ncnc3N2)c1 (stereo unspecified) -3.96% [at 18 µM], CC(C)CC#Cc1ccc2c(c1)O[C@@H](CN(C)S(=O)(=O)c1cccc(F)c1)[C@@H](C)CN([C@@H](C)CO)S2(=O)=O -21.2%, C[C@@H]1CN([C@H](C)CO)S(=O)(=O)c2ccc(C#Cc3cccc(F)c3)cc2O[C@@H]1CN(C)S(=O)(=O)c1ccccc1F 40.1%, CCCC(=O)Nc1ccc2c(c1)OC[C@@H](C)N(Cc1ccccc1OC)C[C@@H](C)[C@H](OC)CN(C)C2=O -13.5%, CCCNC(=O)N1C[C@@H](O)COC[C@@H]2O[C@H](CC(=O)N3CCC(Cc4ccccc4)CC3)CC[C@H]21 -18.4%, C[C@@H]1CCCCO[C@@H](CN(C)CC2CCCCC2)[C@@H](C)CN([C@@H](C)CO)C(=O)c2cc(NS(=O)(=O)c3ccc(F)cc3)ccc2O1 -4.34%, C[C@@H]1CN([C@@H](C)CO)C(=O)Cc2cc(NC(=O)Nc3ccc(F)cc3)ccc2O[C@@H]1CN(C)C 12.7%, C[C@@H]1CN([C@H](C)CO)C(=O)c2cc(NC(=O)c3ccncc3)ccc2O[C@@H]1CN(C)C(=O)Nc1ccc2c(c1)OCO2 -14.6%
